We go through 40 molecules from PubChem BioAssay (NCI).

SMILES strings stand for the structures. The panel holds about 83,000 compounds, 20% with a hit somewhere; the sample as a whole holds those more often.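 A percent growth of 40 corresponds to 60% growth inhibition; 0 means no net growth; -100 means all cells died. Active threshold: below 10.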 Values without a mark were called inactive. The source made the active and inactive calls.

The experiment deals with NCI-H322M lung. Description: NCI-60 one-dose screen, 48 h (100 = growth as untreated, 0 = no growth, -100 = all killed). To be noted: 10 µM unless noted. As to the method:
Growth inhibition of the NCI-H322M human Non-Small Cell Lung tumor cell line is measured as a screen for anti-cancer activity. Cells are grown in 96 well plates and exposed to the test compound for 48 hours. Compounds are tested at a single concentration, which is 10^-5 M for most compounds. The reported endpoint is percent growth (GI% or GIPRCNT), where numbers from 0 - 100% represent growth inhibition, and numbers from -100% - 0 represent cell death. For example, a value of 40 represents 60% growth inhibition. A value of 0 means no net growth occurred over the course of the experiment. A value of -40 indicates 40% of cells at the beginning of the experiment died by the end of the experiment. A value of -100 means all cells are dead at the end of the experiment.
NCI-60 Human Tumor Cell Lines Screen was performed using the standard one-dose NCI protocol, which is described in more detail at https://dtp.cancer.gov/discovery_development/nci-60/default.htm.
Compounds with GIPRCNT values below 10 were considered active. Activity score was based on GIPRCNT using the following formula: […]
Score is 0 for GIPRCNT values of 100 or above, 50 for GIPRCNT values of 0, and 100 for GIPRCNT values of -100.
Take `COc1ccc(/C=N/C2=C(C#N)C(c3ccccc3)c3ccc4ccccc4c3O2)cc1` (stereo not given): the growth is 43.7%.
For the molecule `Cc1ccc(/C=C2\COc3ccc(O)cc3C2=O)cc1`, the growth was 99.6%.
For `COc1ccc(-c2nc3cc(C(=O)NCc4ccccc4)ccc3n2C2CCCCC2)cc1` the value was 81%; for `CNC(=O)c1ccccc1Oc1nc(Nc2cc(OC)c(OC)c(OC)c2)ncc1Br`, 58.5%.
For `O=C(CN1C(=O)NC2NC(=O)NC21)N/N=C/c1ccccc1[N+](=O)[O-]` (stereo not given) the value was 106%; for `c1ccc(Cn2cc3c(c2)-c2oncc2CC3)cc1`, 60.4%.
With `N#CC1=C(c2ccccc2)Nc2c(c(-c3ccc(Cl)cc3)nn2-c2ccccc2)C12C(=O)Nc1ccc(Cl)cc12` (stereo not given), the growth was 91.3%.
For `O=C(Nn1c2c(sc1=NC1CC1)C(=O)c1ccccc1C2=O)c1cc2ccc1CCc1ccc(cc1)CC2` the value was 96%; for `CC(C)c1ccc(C(=O)Nc2nc3ccc(O)c(CN(C)C)c3s2)cc1`, 81.9%.
For `CN(C)CC1CCC(CN(C)C)C1=O` (stereo not given) the value was 110%.
`O=C(CN1C(=O)S/C(=C\C(Cl)=C\c2ccccc2)C1=O)NCCc1ccc(O)cc1`: the growth was 75.2%.
As for `CCOC(=O)C1=C(N)Oc2c(sc3c(F)cccc23)C1c1ccc(O)cc1` (stereo not given), the growth is 67.5%.
For `Nc1nc(-c2ccc(Cl)cc2)nc2c1sc(=S)n2-c1ccccc1` the value was 45.7%; for `N#CC1=C(N)Oc2c(c(=O)[nH]c3ccc(Cl)cc23)C12C(=O)c1ccccc1C2=O`, 93%; for `Cn1cc(-c2csc(-c3c[nH]c4ccccc34)n2)c2cnccc21`, 90.2%.
Regarding `O=C1/C(=C/c2ccc([N+](=O)[O-])cc2)COc2ccc(O)cc21`, the growth was 91.9%.
For `COc1cc2c(c(OC)c1OC)CCC(c1cccc(C(=O)Nc3cccc(Cl)c3)c1)O2` (stereo not given) the value was 51.7%; for `COc1cc2ncnc(Nc3ccc(F)c(Cl)c3)c2cc1OCC(=O)N1CCN(c2ccccc2)CC1`, 34%; for `COc1ccc(Nc2nc(-c3cc(O)c(C)c(C)c3O)cs2)cc1`, 90.9%.
For `Cc1ccc(C(=O)c2ccc(CC(=O)N/N=C/c3ccccc3O)n2C)cc1` the value was 78.9%; for `CCOC(=O)C(=O)C(C(=O)OCC)c1ccccc1` (stereo not given), 110%.
Take `C1CN(SSN2CCOCC2)CCO1`: the growth was 59.3% [100 µM].
`COc1cc(-c2csc(NC(=O)c3ccc(N4CCOCC4)c(C(F)(F)F)c3)n2)cc(OC)c1OC`: the growth is 70.3%.
Under `COC12C=C/C(=C(/C(=O)OCc3ccncn3)C(=O)CCCCCCCCC3(OC)C=C/C(=C(/C(=O)OCc4ccncn4)C(=O)CCCCCCCC1)O3)O2` stands -76.5% (active); under `Cc1ccc(C)n1-c1ccccc1-n1c(C)ccc1C`, 99.9%.
Turning to `C=C1C(=O)O[C@H]2[C@H]1CC/C(COC(=O)C(=O)c1cn(C)c3ccc(Cl)cc13)=C\CC[C@@]1(C)O[C@@H]21`, the growth is -68.9% (active).
`C=CCn1c(SCC(=O)Nc2ccc(C(=O)/C=C/c3ccc(Cl)cc3)cc2)nnc1-c1ccc(Br)cc1`: the growth was 91.8%.
Regarding `C=C(C)[C@@H]1CC[C@]2(C(=O)N3CCOCC3)CC[C@]3(C)[C@H](CC[C@@H]4[C@@]5(C)C/C(=C/c6ccncc6)C(=O)C(C)(C)[C@@H]5CC[C@]43C)[C@@H]12`, the growth was 86.8%.
For the molecule `CCN(CC)CCn1c2ccc(OC)cc2c2sc3cc(OC)ccc3c(=O)c21`, the growth was 29.8%.
Under `CC1=C([Se]CC(OC(=O)CC[Se]c2ccccc2)C(=O)NC(C)(C)C)C(=O)c2ccccc2C1=O` (stereo not given) stands -51.9% (active); under `CC1=C2[C@@H](CC1)[C@]1(C)O[C@@](C(C)C)(C[C@H]1OC(=O)[C@H](C)O)[C@H]2OC(=O)/C=C/c1ccccc1`, 85.9%; under `O=C(/C=C/c1ccccc1)Nc1ncc(Cc2ccccc2Cl)s1`, 33.8%.
With `COc1ccc(NC(=O)c2sc3nc(C)c(C(=O)/C=C/c4ccccc4)cc3c2N)cc1`, the growth is 13.1%.
For `COc1ccc(C2=C(Br)C(=O)c3nc(C)ccc3C2=O)cc1` the value was 88.4%.
Regarding `COc1cc2c(cc1OCCCN1CCN(CCCOc3cc4c(cc3OC)C(=O)N3CCC[C@H]3C=N4)CC1)C=CC(C)(C)O2`, the growth was -80.7% (active).
For `CCOC(=O)c1cc(C(=O)c2cc(OC)c(OC)c(OC)c2)n2ncccc12` the value was 48.1%.
For `COc1ccc(C/C(C)=C(\c2ccc(Cl)cc2)c2ccc(OCCN3CCCCC3)cc2)cc1` the value was 96.7%; for `Cc1ccc(-c2nc([P+](c3ccccc3)(c3ccccc3)c3ccccc3)c(S(=O)(=O)c3ccc(C)cc3)o2)cc1`, 57.2%; for `N#CC1=C(N)Oc2c(ccc3ccccc23)C1c1ccccc1` (stereo not given), 55.6%.
With `COc1ccc(Cc2cnc(NC(=O)c3cc(C)oc3C)s2)cc1`, the growth is 51.9%.
